The results in this text go back to ChEMBL document CHEMBL4513216, “Probing the Open Global Health Chemical Diversity Library for Multistage-Active Starting Points for Next-Generation Antimalarials” (ACS Infect Dis, 2020).

SMILES strings stand for the structures. In all, about 69,000 compounds went through this assay and about 8,600 (12%) showed an effect of 50% or more. The entries come from a sample that favours strong results as a whole.

The assay relates to Plasmodium berghei. As to the kind of experiment: Screen against P. berghei liver stage (PbLuc), transformed with Luciferase, at 10uM. The format is functional, HepG2. The following applies: tested at 10 uM.
In the case of `NC(=O)c1cn2cc(-c3ccccc3Cl)n(CC3CC3)c(=O)c2n1`, the INHIBITION is on record as 5.46%.

With `c1cc(CO[C@@H]2CC[C@H]3[C@H]2OCCN3Cc2ccoc2)ccn1`, the INHIBITION is 55.7%. In the case of `CCNC(=O)[C@@H]1C[C@H](N)CN1C(=O)CCc1ccc(C)c(C)c1`, the INHIBITION is 30.9%.

In the case of `O=C1OCCN1Cc1nc(C2(c3ccc(F)cc3)CCOC2)no1` (stereo not drawn), the INHIBITION is given as -73.4%. The figure for `CN(c1ccc(CNC(=O)c2ccc(O)nc2)cc1)C1CCCCC1` is 67.8%; for `COc1nn(C)cc1C(=O)NCC1(O)CCOCC1` it is 15.7%. The figure for `CCCN(C(=O)c1ccncc1)c1nc2c(s1)CCc1c-2cnn1C` is 46%; for `CN(C)c1ccc(C(=O)N2CCN(c3cnccn3)CC2)cn1` it is 2.1%; for `CC(O)CN(C(=O)NC1CC1)C(C)C` (stereo not drawn) it is 55.4%. As for `CC(C)Nc1nc2c(c(NC3CC3)n1)CN(C(=O)c1ccncc1)CC2`, the figure is 5.36%.

Turning to `Cc1nc(CN(C)CC2CCCN(CCc3ccc(Cl)cc3)C2)no1` (stereo not drawn), the INHIBITION came to 40.8%.

Take `Cc1cc2cc(CNC3CCN(CC4CCOC4)CC3)oc2cc1C` (stereo not drawn): the INHIBITION is 48.5%. As to `CCCc1ccc(S(=O)(=O)Nc2ccc(=O)n(C)c2)cc1`, the INHIBITION turned out to be 81.1%. In the case of `CN1CC[C@H](c2nnc(-c3cncn3C)o2)C1`, the INHIBITION is listed as 61.5%. The figure for `COC[C@@]12CCO[C@@H]1CCN(C(=O)COc1ccccc1OC)C2` is -19.9%; for `Cc1cc(C)cc(-n2ncc3c2CCCC3N)c1` (stereo not drawn) it is 37.9%; for `COc1cc(F)ccc1-c1cnc(N)cn1` it is 61.5%. The figure for `Cn1cnc2cc(NC(=O)c3n[nH]c4c3CCC4)ccc21` is -136%; for `CC(C)CN1CC[C@@H]2[C@@H]1CCN2S(=O)(=O)c1cccs1` it is 1.34%.

With `Cn1ccnc1SCCNc1cc(N2CCOCC2)ncn1`, the INHIBITION is on record as -7.85%.

For the compound `Cc1nc(CCN2CCC(Oc3ccccc3F)CC2)c(C)s1`, the INHIBITION is recorded as 82.4%. As for `Cc1cc(CNC(=O)N2CCN(C(C)c3cccnc3)CC2)c(C)o1` (stereo not drawn), the figure is 35.2%. In the case of `CC(C)c1nc(CN(CC(N)=O)C(C)C)cs1`, the INHIBITION is reported as 31.8%.

Turning to `Cc1nn(C)cc1C(=O)NCc1cc(N(C)C)nc2ccccc12`, the INHIBITION amounted to -17.8%. Regarding `Cc1noc2nc(C3CCN(CC4=CCCOC4)CC3)cc(C(F)F)c12`, the INHIBITION is listed as 39.8%. Consider `C[C@H]1C[C@H]2CN(C(=O)CCc3ccccc3)CC[C@H]2O1`, for which the INHIBITION is -19%. The figure for `NC(=O)COc1ccc(CNCc2cc(F)ccc2F)cc1` is 1.56%; for `CC(=O)N1Cc2nc(C(=O)NCCc3cccnc3)oc2C1` it is 70.7%.

With `Cc1nc(CN2CCN(CCOc3ccc(C(C)C)c(C)c3)CC2)no1`, the INHIBITION was determined as 25.1%. In the case of `NC(=O)c1ccc(C2CN(Cc3ccc(F)cc3)CCO2)nc1` (stereo not drawn), the INHIBITION was 31.3%. As for `CSC(C)C(=O)N1CCCN(Cc2nccn2C)CC1` (stereo not drawn), the figure is -5.25%; as for `OCC1CCCCN1Cc1cc(O)c2cccc(F)c2n1` (stereo not drawn), 27.6%. The figure for `O=c1cc(CN2CCCC2)nc2n1CCCN(Cc1ccoc1)C2` is -19.5%. As for `c1ccc(O[C@H]2CO[C@@]3(CCCN(Cc4nccs4)C3)C2)nc1`, the figure is 49.7%.

As for `CN(Cc1nnc2n1CCC2)S(=O)(=O)c1ccc(Br)cc1Cl`, the INHIBITION was 52.6%. With `O=C(NCc1ccccc1)C1CN(c2ccccn2)CCO1` (stereo not drawn), the INHIBITION came out at 22%. As for `COc1ccccc1N1CCN(C(=O)CCn2nnnc2C)CC1(C)C`, the figure is 51.8%; as for `Cc1ccc(S(=O)(=O)NC(=O)CCC(F)(F)F)cc1N(C)C`, 13.139%.

For the compound `NC(=O)C(NC(=O)COC1CCCC1)c1ccccc1` (stereo not drawn), the INHIBITION was 45.3%. For `Cc1nc2c(c(N3CCCOCC3)n1)CCN(c1nccs1)CC2`, the INHIBITION stood at 41.1%. `Cc1cccc(-c2nc(N)nc3c2CN(C(=O)c2cc(C)n[nH]2)C3C)c1` (stereo not drawn): the INHIBITION was determined as 58.9%. The figure for `CC(=O)N[C@@H]1CN(C2CCN(c3ccccc3F)CC2)C[C@H]1C(C)C` is 14.8%; for `O=C1CC(c2ccc(F)c(F)c2)c2snc(C(=O)O)c2N1` (stereo not drawn) it is 27.6%.

For the compound `N#Cc1ccc(NCC(=O)Nc2ncn(Cc3cccnc3)n2)cc1`, the INHIBITION is 72.3%. For the compound `CCN(C)CC(C)Cn1cnc(-c2ccccc2)c1C` (stereo not drawn), the INHIBITION is -107%. As to `Cc1cccc(CN2C(=O)CO[C@@H]3CN(Cc4cnn(C)c4)C[C@H]32)c1`, the INHIBITION was found to be 45.2%. On to `CSCC[C@@H]1CN2CCC[C@H]2CN1Cc1coc2ccc(Cl)cc2c1=O`, for which the INHIBITION is 7.11%. As for `Cc1cnn(C2CCCN(C(=O)CCc3cscn3)C2)c1` (stereo not drawn), the figure is 33.7%; as for `N#CCSCCCN1CCN(C(=O)c2ccc(Cl)cc2)CC1`, 3.47%; as for `CCN1CCOCC12CCN(C(=O)C1CCCC1)CC2`, -7.28%.

For `COc1ccnc(CN2CCC(O)(c3ccc(C)cn3)CC2)c1OC`, the INHIBITION was found to be -23.4%. As for `CN(C)CCn1c2c(ccc1=O)CCN(C(=O)c1cccs1)CC2`, the figure is 13.5%; as for `CCNC(=O)[C@@H]1C[C@@H](N)CN1Cc1ccc(-c2ccccc2C#N)o1`, 23.9%; as for `Cn1ccc2c(-c3cc(N)nc(N4CCOCC4)n3)ccnc21`, 18.8%. Consider `c1cc(COC[C@H]2CCC[C@]23CNCCO3)ccn1`, for which the INHIBITION is recorded as 53%.

On to `CCN(CC)S(=O)(=O)N1CCCN(CC(=O)NC(C)C)CC1`, for which the INHIBITION was determined as 57.2%. As for `CO[C@H]1CN(Cc2nc3ccccc3n2C)C[C@@]12CCCO2`, the figure is 25.64%. Turning to `CC(=O)N1N=C(c2ccccc2)OC1C(=O)NCCc1cccc(F)c1` (stereo not drawn), the INHIBITION was -18.2%. As for `Cc1cccc(C)c1Nc1noc2c1CN(C(=O)c1ccnn1C)CC2`, the figure is 45.5%; as for `CSCC(=O)Nc1ncn(Cc2cccc(Br)c2)n1`, 69.3%; as for `CC(C)[C@H]1CN(Cc2nccn2C)C[C@@H]1NC(=O)CCS(C)(=O)=O`, 12.9%. The figure for `COc1cc(CNC(c2ccccc2)c2nccn2C)cc(OC)c1` (stereo not drawn) is -76.15%. Regarding `COC1COC2(CCN(Cc3ccc4ccccc4n3)CC2)C1` (stereo not drawn), the INHIBITION worked out at 57.4%. As for `CN(C)C(=O)c1n[nH]c2c1CN(Cc1ccccn1)CC2`, the figure is -27%; as for `Cc1cc(C)c2nc(C)cc(C(=O)N3CC(O)CO3)c2c1` (stereo not drawn), 22.6%.

Take `Cn1ccc(C(=O)N2CCN(c3ncccn3)CC2)cc1=O`: the INHIBITION came to 31.3%. As for `CN(C)C[C@@H]1OC[C@H]2CN(Cc3ccoc3)CC[C@H]21`, the figure is -87.7%; as for `O=C(c1cccc(F)c1)N1CCCN(Cc2cscn2)CC1`, -75.2%. Consider `O=C(c1ccc(Cn2cc(Br)cn2)cc1)N1CCOCC1`, for which the INHIBITION was 37.7%.

Consider `Cc1cnc(CN2CCOC(CNc3cccnn3)C2)cn1` (stereo not drawn), for which the INHIBITION was found to be 2.26%. For `CC(C)c1nc2c(n1C)CCN(CC(=O)Nc1cccnc1)C2`, the INHIBITION stood at -55.4%. `Fc1ccccc1CC1CCN(Cc2nccs2)CC1`: the INHIBITION is recorded as -131%. Take `O=C(N1CCOCC1)N1C[C@@H]2CC[C@H]1CN(C1Cc3ccccc3C1)C2`: the INHIBITION amounted to -43.5%. For `CN(Cc1ccc(N(C)C)cc1)C(=O)c1cc2c([nH]c1=O)CCCC2=O`, the INHIBITION turned out to be -42.975%. The figure for `CN(C)S(=O)(=O)N1C[C@H]2CC[C@@H](C1)N(CCC(=O)NCc1ccco1)C2` is 66.9%. As for `COc1ccnc(N2CCN(C(=O)c3ccc(Cl)o3)CC2)n1`, the figure is -9.76%; as for `COc1ccc(-c2nccn2CCN2CCCCC2)c(OC)c1OC`, 55%; as for `CNC(=O)c1cccnc1N1CCN(C/C=C/c2ccccc2)CC1`, 25.1%.

On to `CNS(=O)(=O)c1cccc(C(C)NCc2nccn2C(C)C)c1` (stereo not drawn), for which the INHIBITION is 23.5%. As for `Cc1ccc(CNC(=O)c2nc3c(n2C)CCN(c2ncccn2)C3)o1`, the INHIBITION stood at 48.4%. As for `Cn1ccnc1C(=O)NC[C@@H]1OC[C@H]2CN(CC3CC3)CC[C@H]21`, the figure is 20.4%; as for `Cc1nn(C)cc1CN1CCCC(n2c(=O)oc3ccc(Cl)cc32)C1` (stereo not drawn), 36%; as for `C=c1nc(NC)sc1=C1NC(c2c(C)ncc3c2CCNC3)=NO1`, 39.3%. With `Cc1nc2c(c(NC(C)C)n1)CCN(Cc1cccnc1)CC2`, the INHIBITION amounted to 49.7%.

Turning to `CCC(=O)N1CCCC1c1n[nH]cc1-c1ccccc1F` (stereo not drawn), the INHIBITION is -6.73%. In the case of `CCN(C)CC1CCN(c2ncc(Br)cn2)C1` (stereo not drawn), the INHIBITION turned out to be 26%. The figure for `CCOc1c(CNC2CSCCSC2)cccc1OC` is 24.9%; for `N#Cc1cccc(N2CCCC3(CNCCO3)C2)n1` (stereo not drawn) it is 51.2%; for `CN(Cc1cnccn1)C(=O)c1ccnc(OC2CCC2)c1` it is 36.3%. Turning to `Cc1ccc(S(=O)(=O)N2CCC(Oc3ccccn3)CC2)c(C)c1`, the INHIBITION is recorded as 78.2%. As for `CN(CCC(=O)N1CCc2sccc2C1)Cc1cnn(C)c1`, the figure is 19.2%; as for `O=c1[nH]c2cn(-c3cccc(F)c3)c(=O)n2n1Cc1ccc(Cl)cc1`, 28.7%; as for `COc1cc(CN(C)C(=O)NCC(=O)NC(C)C)ccc1SC`, 14.3%. The figure for `COCCn1cc(NC(=O)N(CCC(N)=O)Cc2ccccc2)cn1` is -1.25%; for `CC(NC(=O)N(C)Cc1ccncc1)c1cn(-c2ccccc2)nn1` (stereo not drawn) it is 60.1%; for `c1ccc(CN2CCc3nnc(COc4ccccn4)n3CC2)nc1` it is 21.5%. For the compound `COc1cc(CN)c(OC)c2c1OCO2`, the INHIBITION worked out at -3.48%. Take `c1ncn(CC2CN(CC3CCCCC3)CCO2)n1` (stereo not drawn): the INHIBITION is reported as 25.4%. As to `CCOCC1CN(C(=O)c2ccco2)Cc2cnn(C)c21` (stereo not drawn), the INHIBITION worked out at 18.4%.

Take `CC(C(=O)NCc1cn2cc(Br)ccc2n1)S(C)(=O)=O` (stereo not drawn): the INHIBITION was 40.6%.

As to `COCCCC1CCCCN1Cc1cn2cc(C)ccc2n1` (stereo not drawn), the INHIBITION is -17.2%.

In the case of `COc1cc(C(C)=O)ccc1OCCNCc1ccco1`, the INHIBITION worked out at 5.67%.

Turning to `O=C(c1cc(C2CC2)[nH]n1)N1CCN(Cc2ccncc2)CC1`, the INHIBITION is listed as -0.113%. As for `CCOc1ccnc(N2CCN(C(=O)c3ccn(C)c(=O)c3)CC2)n1`, the figure is 4.71%; as for `Cc1cc(F)ccc1S(=O)(=O)NCc1[nH]ncc1Br`, -3.14%. The figure for `Cc1cc(C(=O)N2CCS(=O)(=O)CC2)c(C)o1` is -9.21%; for `O=C1NCCN2CCN(Cc3ccc(Cl)c(Cl)c3)CC12` (stereo not drawn) it is 52.2%.

For `CCc1noc(-c2cccc(C(=O)O)c2)n1`, the INHIBITION is reported as -30%.
